eIF4E-4G inh: blocks eIF4E binding to eIF4G; P63073+Q04637; actives 0.37% (n = 220,000); inhibition, % at 21.7 µM; TR-FRET eIF4E-eIF4GI(517-606) binding, 2 h; AID 782;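 active = inhibition above about 30%, limit read from the data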;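 note: 0% = full FRET control wells and 100% = background wells lacking eIF4GI fragment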
Target sequence (P63073 whole entry, looked up, the tested form may be a part): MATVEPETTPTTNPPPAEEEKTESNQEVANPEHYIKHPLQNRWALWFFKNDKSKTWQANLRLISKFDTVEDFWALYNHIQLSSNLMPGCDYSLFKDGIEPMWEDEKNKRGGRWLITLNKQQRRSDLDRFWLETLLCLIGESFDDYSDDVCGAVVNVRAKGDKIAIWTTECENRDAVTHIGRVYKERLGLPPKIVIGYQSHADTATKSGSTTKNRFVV
Target sequence (Q04637 whole entry, looked up, the tested form may be a part): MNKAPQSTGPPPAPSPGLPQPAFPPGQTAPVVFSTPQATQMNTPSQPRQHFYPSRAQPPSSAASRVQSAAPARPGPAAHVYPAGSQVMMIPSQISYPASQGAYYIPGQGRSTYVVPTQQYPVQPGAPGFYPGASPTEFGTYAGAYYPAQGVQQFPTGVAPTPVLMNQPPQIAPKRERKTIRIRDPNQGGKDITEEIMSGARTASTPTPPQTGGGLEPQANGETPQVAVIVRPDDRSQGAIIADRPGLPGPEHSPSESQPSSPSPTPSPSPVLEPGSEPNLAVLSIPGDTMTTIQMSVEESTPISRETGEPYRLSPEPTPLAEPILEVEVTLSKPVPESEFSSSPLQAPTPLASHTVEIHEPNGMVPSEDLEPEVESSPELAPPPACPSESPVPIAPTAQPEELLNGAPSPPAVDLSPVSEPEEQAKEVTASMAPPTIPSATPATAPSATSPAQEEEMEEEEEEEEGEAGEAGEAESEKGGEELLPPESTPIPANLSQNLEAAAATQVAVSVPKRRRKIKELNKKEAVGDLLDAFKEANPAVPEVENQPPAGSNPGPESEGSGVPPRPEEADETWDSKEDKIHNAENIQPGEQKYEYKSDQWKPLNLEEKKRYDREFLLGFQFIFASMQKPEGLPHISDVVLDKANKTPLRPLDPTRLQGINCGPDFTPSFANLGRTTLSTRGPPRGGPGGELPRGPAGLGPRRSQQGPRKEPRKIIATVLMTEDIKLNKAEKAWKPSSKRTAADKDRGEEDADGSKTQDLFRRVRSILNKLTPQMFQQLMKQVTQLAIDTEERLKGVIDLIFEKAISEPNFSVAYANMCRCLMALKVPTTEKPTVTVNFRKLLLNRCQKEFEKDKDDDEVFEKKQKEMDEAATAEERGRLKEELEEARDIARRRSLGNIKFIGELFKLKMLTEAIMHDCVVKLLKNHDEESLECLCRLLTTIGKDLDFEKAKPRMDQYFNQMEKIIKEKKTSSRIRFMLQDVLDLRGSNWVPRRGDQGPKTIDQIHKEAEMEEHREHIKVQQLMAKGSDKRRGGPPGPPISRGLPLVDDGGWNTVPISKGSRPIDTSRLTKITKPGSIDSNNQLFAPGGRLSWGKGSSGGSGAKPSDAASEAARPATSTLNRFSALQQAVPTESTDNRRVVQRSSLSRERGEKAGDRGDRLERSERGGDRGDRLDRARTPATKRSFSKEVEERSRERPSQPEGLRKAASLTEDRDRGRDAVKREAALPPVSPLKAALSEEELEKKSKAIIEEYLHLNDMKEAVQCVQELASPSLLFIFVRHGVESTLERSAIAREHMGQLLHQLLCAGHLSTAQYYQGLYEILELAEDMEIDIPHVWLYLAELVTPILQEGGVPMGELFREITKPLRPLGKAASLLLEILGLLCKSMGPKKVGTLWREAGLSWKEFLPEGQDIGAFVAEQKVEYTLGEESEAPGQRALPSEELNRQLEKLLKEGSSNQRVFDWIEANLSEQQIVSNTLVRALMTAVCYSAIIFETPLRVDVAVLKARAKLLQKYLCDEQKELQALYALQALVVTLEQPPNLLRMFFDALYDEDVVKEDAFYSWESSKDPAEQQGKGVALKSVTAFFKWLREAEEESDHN
Mcl1 Bid PPI: disrupts binding of human Mcl-1 to Bid peptide; TR-FRET Mcl-1/Bid-Dy647 peptide binding, 1536-well; Q07820; actives 0.97% (n = 220,000); inhibition, % at 21.7 µM;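 active = compounds that cut the binding signal by more than half at the single screening dose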;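 note: His-tagged Mcl-1 with europium anti-His antibody binding Bid BH3 peptide; 0% = Mcl-1 plus peptide wells and 100% = peptide-only wells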
MCL1-BIM inh: MCL1-BIM-BH3 interaction inhibition (human). Q07820. GST-MCL1 / FITC-Bim-BH3 fluorescence polarization. inhibition, % at 10.9 µM. actives 0.68% (n = 320,000);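 active = inhibition above the mean inhibition of all tested compounds plus 3 SD, set per campaign, cut at about 40% in these data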;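 note: 0% = DMSO wells and 100% = unlabeled Bim-BH3 peptide control; higher means more loss of mP so more displacement of Bim peptide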
Bim-Mcl-1: human Bim-Mcl-1 interaction inhibition; Q07820; Bead-based flow cytometry, Bim peptide-Mcl-1 binding; inhibition, % at 10 µM; actives 0.1% (n = 190,000); AID 1009; in the data active = inhibition above about 40%;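 note: 0% = no compound tracer wells and 100% = peptide blocker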
14-3-3 Bad inh: disrupts binding of bovine 14-3-3 zeta to phospho-Bad peptide; AID 781; actives 0.71% (n = 220,000); P63103; TR-FRET 14-3-3zeta/Dy647-pBad peptide displacement, 1 h; inhibition, % at 21.7 µM;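 active = inhibition above about 70%, limit read from the data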;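 note: 0% = full 14-3-3 plus peptide FRET controls and 100% = background without 14-3-3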
Mcl1-Noxa inh: disrupts binding of human Mcl-1 to Noxa peptide. Q07820. TR-FRET Mcl-1/Noxa peptide binding, 2 h. inhibition, % at 21.7 µM. actives 1.5% (n = 220,000);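 active = compounds that cut the protein-peptide binding signal by more than 50% relative to plate controls in a single-dose test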;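 note: His-tagged Mcl-1 with rhodamine Noxa BH3 peptide and terbium anti-His antibody; 0% = Mcl-1 plus Noxa peptide wells and 100% = peptide-only wells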
Numbers without * were called inactive; [ ] = remark or other dose. Shown are actives, neighbours in structure and some others; about 2.6% of the full set was active somewhere.

For CCOc1ccc(/C=C2\SC(=O)N(c3ccc(O)cc3)C2=O)cc1OC the results were eIF4E-4G inh -4, Mcl1 Bid PPI 11, MCL1-BIM inh 2, 14-3-3 Bad inh 20 and Mcl1-Noxa inh -45.
N#Cc1ccc(S(=O)(=O)N2CCN(CC(=O)NCC3(N4CCOCC4)CCCCC3)CC2)cc1 was read as MCL1-BIM inh -5.
Cc1nc(NC(=O)c2ccc(Cl)cc2)sc1-c1csc(Nc2cccc(F)c2)n1 was read as eIF4E-4G inh -11, Mcl1 Bid PPI 9, MCL1-BIM inh -18, Bim-Mcl-1 0, 14-3-3 Bad inh 73* and Mcl1-Noxa inh 51*.
CCCCN(C(=O)Cc1cccs1)c1nnc(-c2cccnc2)s1 was read as eIF4E-4G inh 8, Mcl1 Bid PPI 2, MCL1-BIM inh 16, Bim-Mcl-1 -4, 14-3-3 Bad inh 71* and Mcl1-Noxa inh 23.
For COC(=O)c1c(NC(=O)Cc2cccs2)sc2c1CCCC2 the results were eIF4E-4G inh 13, Mcl1 Bid PPI 22, MCL1-BIM inh 15, Bim-Mcl-1 -6, 14-3-3 Bad inh -8 and Mcl1-Noxa inh 80*.
`COc1ccc(/C=N/NC(=O)c2ccc(NC(=O)c3cccc([N+](=O)[O-])c3)cc2)c(OC)c1` gave eIF4E-4G inh 5, Mcl1 Bid PPI 28, MCL1-BIM inh 10, Bim-Mcl-1 0, 14-3-3 Bad inh -12 and Mcl1-Noxa inh 67*.
Screening COc1cc(O)c2c(c1)OC(c1ccc(O)cc1)CC2=O (configuration not stated) returned eIF4E-4G inh 3, Mcl1 Bid PPI 1, MCL1-BIM inh 2, Bim-Mcl-1 -5, 14-3-3 Bad inh 1 and Mcl1-Noxa inh 17.
`O=C(Nc1ccc2c(c1)nc1n2CCOC1)c1ccco1` gave eIF4E-4G inh -3, Mcl1 Bid PPI -7, MCL1-BIM inh 2, Bim-Mcl-1 -2, 14-3-3 Bad inh 0 and Mcl1-Noxa inh 10.
Screening C/C(=N/NC(=O)c1ccc(Cl)s1)c1ccc(NC(=O)COc2ccc(Cl)cc2)cc1 returned eIF4E-4G inh -34, Mcl1 Bid PPI 55*, MCL1-BIM inh 4, Bim-Mcl-1 -4, 14-3-3 Bad inh 52 and Mcl1-Noxa inh -69.
CS(=O)(=O)c1cnc(-c2ccccc2)nc1-c1ccc(Cl)c(Cl)c1 was read as eIF4E-4G inh 6, Mcl1 Bid PPI 5, MCL1-BIM inh -4, Bim-Mcl-1 1, 14-3-3 Bad inh 73* and Mcl1-Noxa inh 18.
Screening C=CCOC(=O)c1cc(-c2ccc(/C=C3\C(=O)NC(=O)C(C#N)=C3C)o2)ccc1Cl returned eIF4E-4G inh 60*[fluorescence artefact?], Mcl1 Bid PPI 99*, Bim-Mcl-1 -6, 14-3-3 Bad inh 92*[fluorescence artefact?] and Mcl1-Noxa inh 105*.
O=c1oc2cc(O)c(Cl)cc2c2ccccc12 was read as eIF4E-4G inh 5, Mcl1 Bid PPI -61, MCL1-BIM inh -2, Bim-Mcl-1 -1, 14-3-3 Bad inh -24 and Mcl1-Noxa inh 54*.
For C=C(C)C(=O)Nc1cccc(C2=NOC3(C2)C[C@H](C(N)=O)N(C(=O)COc2ccc(Cl)cc2)C3)c1 (some centres not stated) the results were eIF4E-4G inh 5, Mcl1 Bid PPI -129, MCL1-BIM inh 12, 14-3-3 Bad inh 30 and Mcl1-Noxa inh 69*.
For O=S1(=O)[C@H]2C[C@@H]3C=C[C@]2(CN1Cc1ccc(C(F)(F)F)cc1)O3 the results were eIF4E-4G inh 2, Mcl1 Bid PPI -37, MCL1-BIM inh 5, 14-3-3 Bad inh -1 and Mcl1-Noxa inh -1.
`COc1ccc(OC)c(S(=O)(=O)N2CCN(c3c(C)cccc3C)CC2)c1` gave eIF4E-4G inh 73*, Mcl1 Bid PPI -14, MCL1-BIM inh 4, Bim-Mcl-1 -2, 14-3-3 Bad inh -1 and Mcl1-Noxa inh 11.
For Cc1cc(-c2nn(C)c(=O)c3ccccc23)ccc1CNC(=O)NC1CCCCC1 the results were eIF4E-4G inh -6, Mcl1 Bid PPI 19, MCL1-BIM inh 3, Bim-Mcl-1 0, 14-3-3 Bad inh 40 and Mcl1-Noxa inh 7.
Screening CS(=O)(=O)N1CCN(Cc2ccccc2C(F)(F)F)CC1 returned eIF4E-4G inh -3, Mcl1 Bid PPI -5, MCL1-BIM inh 8, Bim-Mcl-1 -2, 14-3-3 Bad inh -5 and Mcl1-Noxa inh 0.
Screening Cc1ccnc(NC(c2ccncc2)c2c(C)[nH]c3ccccc23)c1 (configuration not stated) returned eIF4E-4G inh 6, Mcl1 Bid PPI 51*, MCL1-BIM inh 8, Bim-Mcl-1 -4, 14-3-3 Bad inh -3 and Mcl1-Noxa inh 35.
Cc1cccc(NC(=O)CCCc2ccccc2)c1 was read as MCL1-BIM inh 12.
For COc1ccc2c3c(cccc13)N(C)N=C2C the results were eIF4E-4G inh 12, Mcl1 Bid PPI -46, MCL1-BIM inh 87*, Bim-Mcl-1 18, 14-3-3 Bad inh -5 and Mcl1-Noxa inh 87*.
`Cc1c(O)cc2c(c1O)C(=O)CC(c1ccc(O)cc1)O2` (configuration not stated) gave eIF4E-4G inh 10, Mcl1 Bid PPI 65*, MCL1-BIM inh 18, Bim-Mcl-1 1, 14-3-3 Bad inh 37 and Mcl1-Noxa inh 86*.
O=C(O)CCc1nn2c3ccccc3n(CC(=O)c3ccccc3)c2nc1=O was read as eIF4E-4G inh -2, Mcl1 Bid PPI 74*, MCL1-BIM inh -4, Bim-Mcl-1 3, 14-3-3 Bad inh -2 and Mcl1-Noxa inh 28.
COc1ccc(CNC(=O)CN2C(=O)CSc3ccc(S(=O)(=O)N4CCOCC4)cc32)c(OC)c1 was read as MCL1-BIM inh -6.
Screening O=C(NCCOC12CC3CC(CC(C3)C1)C2)c1cccc(Br)c1 returned eIF4E-4G inh 1, Mcl1 Bid PPI -8, MCL1-BIM inh 4, Bim-Mcl-1 0, 14-3-3 Bad inh -7 and Mcl1-Noxa inh -12.
Screening Cc1cc(N2CC(C)OC(C)C2)n2cc(-c3ccccc3)nc2n1 (configuration not stated) returned eIF4E-4G inh 1, Mcl1 Bid PPI 80*, MCL1-BIM inh -3, Bim-Mcl-1 0, 14-3-3 Bad inh 16 and Mcl1-Noxa inh 34.
ClCc1ncc(-c2ccc(Cl)cc2)o1 was read as eIF4E-4G inh -1, Mcl1 Bid PPI -8, MCL1-BIM inh 2, Bim-Mcl-1 -1, 14-3-3 Bad inh -5 and Mcl1-Noxa inh -11.
Screening CN1CCc2c(sc(NC(=O)c3ccc([N+](=O)[O-])o3)c2C(N)=O)C1 returned MCL1-BIM inh 22.
`COc1cc(C)c(S(=O)(=O)NOCc2ccccc2)c(C)c1C` gave MCL1-BIM inh -4.
`C=C(C)C(=O)Nc1cccc(C2=NOC3(C2)C[C@@H](C(N)=O)N(C(=O)c2cc([N+](=O)[O-])cc([N+](=O)[O-])c2C)C3)c1` (some centres not stated) gave eIF4E-4G inh 3, Mcl1 Bid PPI -47, MCL1-BIM inh -9, 14-3-3 Bad inh 34 and Mcl1-Noxa inh 74*.
Cc1ccc(-n2c(O)c(/C=N/Nc3ccc(S(=O)(=O)N4CCOCC4)cc3[N+](=O)[O-])c3ccccc3c2=O)c(C)c1 was read as eIF4E-4G inh -36, Mcl1 Bid PPI -7, MCL1-BIM inh 11, Bim-Mcl-1 4, 14-3-3 Bad inh 3 and Mcl1-Noxa inh 78*.

Compound activity deposited in PubChem by several laboratories.
